Experimental data taken from PubChem BioAssay (Tox21).
“And” between values parts separate entries of the source, which are not always exact repeats. Identical values can stand only once. Results filed as inconclusive are left out. Where a call stands in place of a potency, no number is given. Some structures have more than one record in an assay (separate samples or runs), and their calls can disagree. The source made the active and inactive calls. Unless noted, the call rests on the fitted dose curve.

Tests used:
[1] = qHTS assay to identify small molecule antagonists of the sonic hedgehog signaling (Shh) pathway (AID 1259369); further: nearly all actives have a fitted effect of over 45% in size; further: potency means the concentration at half of the fitted maximal effect
Outline: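 Cells are plated and held 4hr at 37 C, compounds (DMSO) are pinned in, conditioned medium is added to stimulate the pathway, and after 24hr luciferase reagent is added for 30min before luminescence is read.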

[2] = target: Estrogen receptor beta (Homo sapiens) (UniProt Q92731); test: qHTS assay to identify small molecule agonists of the estrogen receptor beta (ER-beta) signaling pathway (AID 1259377; active means well fitted activation curve with a large enough effect in the signal ratio in the repeat runs, not every such curve was filed as active; the % refers to the signal ratio)
Outline: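 ER-beta-UAS-bla HEK293T (GripTite) cells carrying a UAS-driven beta-lactamase reporter, in medium with 2% charcoal-stripped FBS, were exposed to compounds for 16 hr at 37C; LiveBLAzer B/G FRET substrate was then added and fluorescence read after 2 hours at room temperature.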

[3] = target: Estrogen receptor beta (Homo sapiens) (UniProt Q92731); test: qHTS assay to identify small molecule antagonists of the estrogen receptor beta (ER-beta) signaling pathway (AID 1259378; active means well fitted inhibition curve with a large enough effect in the signal ratio in the repeat runs, not every such curve was filed as active; the % refers to the signal ratio; further: potency means the concentration at half of the fitted maximal effect)
Outline: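 ER-beta-UAS-bla HEK293T (GripTite) cells in 2% charcoal-stripped FBS medium were preincubated 6 hr at 37C, dosed with compound, then stimulated with 1 nM E2 (final) for 16 hr; beta-lactamase reporter read by B/G FRET fluorescence after 2 hr substrate loading.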

[4] = qHTS assay to identify small molecule agonists of the androgen receptor (AR) signaling pathway in the presence of an antagonist - cell viability counter screen (AID 1259379; active means well fitted curve in the direction sought with a large enough effect in the repeat runs; an effect the other way counts as inactive or inconclusive; further: nearly all actives have a fitted effect of over 25% in size; further: potency means the concentration at half of the fitted maximal effect)
Outline: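 Cytotoxicity is assessed by CellTiter-Fluor in MDA-kb2 cells carrying an MMTV-driven luciferase reporter. Cells receive 3.0uM nilutamide plus compounds at 15 concentrations and incubate 16 hr at 37C without CO2 before fluorescence reading.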

[5] = qHTS assay to identify small molecule antagonists of the estrogen receptor beta (ER-beta) signaling pathway - cell viability counter screen (AID 1259382; active means well fitted curve in the direction sought with a large enough effect in the repeat runs; an effect the other way counts as inactive or inconclusive; further: nearly all actives have a fitted effect of over 55% in size; further: potency means the concentration at half of the fitted maximal effect)
Outline: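 Cytotoxicity counter screen multiplexed with the beta-lactamase antagonist assay: GripTite HEK293T ER-beta-bla cells were treated 16 hr with test chemicals in the presence of 1nM 17-beta-estradiol, and viability was measured by CellTiter-Glo.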

[6] = target: Estrogen receptor (Homo sapiens) (UniProt P03372); test: qHTS assay to identify small molecule agonists of the estrogen receptor alpha (ER-alpha) signaling pathway in the presence of an antagonist (AID 1259383); further: top concentration of the series differs between compounds; nearly all actives have a fitted effect of over 15% in size
Outline: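 Agonist-mode confirmation in the presence of the ER antagonist ICI-182,780 at 10.0nM final. Breast-derived VM7Luc4E2 reporter cells were exposed to compounds for 22hr, and ERE-driven luciferase was quantified by luminescence.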

[7] = qHTS assay to identify small molecule agonists of the estrogen receptor alpha (ER-alpha) signaling pathway in the presence of an antagonist - cell viability counter screen (AID 1259386; active means well fitted curve in the direction sought with a large enough effect in the repeat runs; an effect the other way counts as inactive or inconclusive;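 further: cells exposed to compounds for 22 h at 37 °C before the viability read; nearly all actives have a fitted effect of over 30% in size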; further: potency means the concentration at half of the fitted maximal effect)
Outline: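 Cytotoxicity was measured in parallel with the ERE-luciferase agonist screen, in the same wells. The cells were VM7Luc4E2, which endogenously express ER-alpha, and treatment was with compounds plus 10.0nM ICI-182,780 for 22hr.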

[8] = target: Progesterone receptor (Homo sapiens) (UniProt P06401); test: qHTS assay to identify small molecule agonists of the progesterone receptor (PR) signaling pathway (AID 1346784); further: nearly all actives have a fitted effect of over 30% in size
Outline: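 PR-UAS-bla HEK 293T cells carrying a UAS-driven beta-lactamase reporter were seeded in medium with 2% charcoal-stripped FBS, preincubated 6 hr at 37C, then exposed to compounds in DMSO for 16 hr; agonism was read by LiveBLAzer B/G FRET fluorescence.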

[9] = target: Progesterone receptor (Homo sapiens) (UniProt P06401); test: qHTS assay to identify small molecule antagonists of the progesterone receptor (PR) signaling pathway (AID 1346795; active means well fitted inhibition curve with a large enough effect in the signal ratio in the repeat runs, not every such curve was filed as active; the % refers to the signal ratio; further: potency means the concentration at half of the fitted maximal effect)
Outline: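 PR-UAS-bla HEK293T cells carrying a UAS-driven beta-lactamase reporter were plated in medium with 2% charcoal-stripped FBS and rested 6 hr at 37C. Compounds were added with 1 nM R5020 (final) for 16 hr, then FRET substrate loaded 2 hr at room temperature.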

[10] = qHTS assay to identify small molecule antagonists of the TGF-beta/Smad signaling pathway - cell viability counter screen (AID 1346824; active means well fitted curve in the direction sought with a large enough effect in the repeat runs; an effect the other way counts as inactive or inconclusive; further: nearly all actives have a fitted effect of over 50% in size)
Outline: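 SBE-bla HEK 293T cells were plated overnight at 37 C, then given compounds in DMSO plus TGF-beta1 (added as 0.25 ng/mL solution) for 5 hr. After the bla read, CellTiter-Glo was added to the same wells and luminescence read after 30 min at room temperature.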

[11] = qHTS assay to identify small molecule agonists of the TGF-beta/Smad signaling pathway - cell viability counter screen (AID 1346829; active means well fitted curve in the direction sought with a large enough effect in the repeat runs; an effect the other way counts as inactive or inconclusive; further: nearly all actives have a fitted effect of over 45% in size; further: potency means the concentration at half of the fitted maximal effect)
Outline: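 Luminescence from CellTiter-Glo, read after a 30 min room-temperature incubation, gives cell viability of SBE-bla HEK 293T cells treated 5 hr with compounds at 37 C.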

[12] = qHTS assay to identify small molecule agonists of the TGF-beta/Smad signaling pathway (AID 1346859; active means well fitted activation curve with a large enough effect in the signal ratio in the repeat runs, not every such curve was filed as active; the % refers to the signal ratio; further: series mostly up to about 77 µM)
Outline: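 HEK 293T cells stably carrying a beta-lactamase reporter driven by the Smad binding element were seeded overnight, exposed to DMSO-dissolved compounds for 5 hr at 37 C, 5% CO2, then loaded with FRET substrate for 2 hr at room temperature.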

[13] = target: Thyrotropin-releasing hormone receptor (Homo sapiens) (UniProt P34981); test: qHTS assay to identify small molecule antagonists of the thyrotropin-releasing hormone receptor (TRHR) signaling pathway (AID 1346877; active means well fitted inhibition curve with a large enough effect in the repeat runs, not every such curve was filed as active; further: series mostly up to about 51 µM)
Outline: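 Antagonism is measured as suppression of the calcium response to 1 nM TRH in TRHR-HEK293 cells that have been dye-loaded for 2 h at 37 °C after overnight plating. Each compound is tested at 15 concentrations in triplicate.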

[14] = target: Thyrotropin-releasing hormone receptor (Homo sapiens) (UniProt P34981); test: qHTS assay to identify small molecule agonists of the thyrotropin-releasing hormone receptor (TRHR) signaling pathway (AID 1346891); further: series mostly up to about 58 µM
Outline: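 TRHR-expressing HEK293 cells were plated 18 h at 37 °C/5% CO2, loaded with calcium dye 2 h at 37 °C, then given compound in DMSO; fluorescence was read kinetically for 3 min at 1 s intervals.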

[15] = qHTS assay to identify small molecule agonists of the estrogen receptor beta (ER-beta) signaling pathway - cell viability counter screen (AID 1259380; active means well fitted curve in the direction sought with a large enough effect in the repeat runs; an effect the other way counts as inactive or inconclusive; further: nearly all actives have a fitted effect of over 30% in size; further: potency means the concentration at half of the fitted maximal effect)
Outline: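 Cytotoxicity is measured in parallel with the reporter screen: after 16 hr compound exposure at 37C and a 2 hr LiveBLAzer step, CellTiter-Glo is added to the same ER-beta-UAS-bla HEK293T wells and luminescence read after 30 min.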

[16] = qHTS assay to identify small molecule agonists or antagonists of the thyroid stimulating hormone receptor (TSHR) signaling pathway - wild type cell line counter screen (AID 1259384)
Outline: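 Wild-type HEK293 cells were plated 18 h at 37 C/5% CO2, pin-dosed with compound plus Ro20-1724 medium, held 30 min at room temperature, then given cAMP-d2 and anti-cAMP-cryptate; fluorescence was read after 1 h. Fifteen concentrations, triplicate.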

[17] = target: Thyrotropin receptor (Homo sapiens) (UniProt P16473); test: qHTS assay to identify small molecule antagonists of the thyroid stimulating hormone receptor (TSHR) signaling pathway (AID 1259385); further: nearly all actives have a fitted effect of over 20% in size
Outline: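 TSHR-HEK293 cells were plated and held 18 h at 37C/5% CO2, then given compound plus Ro20-1724 and stimulated with TSH at 1.5 ng/mL final. After 30 min at room temperature, cAMP was detected with cAMP-d2/anti-cAMP-cryptate (1 h) by fluorescence.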

[18] = qHTS assay to identify small molecule antagonists of the progesterone receptor (PR) signaling pathway - cell viability counter screen (AID 1346798; active means well fitted curve in the direction sought with a large enough effect in the repeat runs; an effect the other way counts as inactive or inconclusive; further: series mostly up to about 92 µM; nearly all actives have a fitted effect of over 50% in size)
Outline: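 PR-UAS-bla HEK293T cells in medium with 2% charcoal-stripped FBS were treated with compounds plus R5020 for 16 hr at 37C. Cell viability was then read by CellTiter-Glo luminescence after 30 min at room temperature in the same wells.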

[19] = qHTS assay to identify small molecule agonists of the progesterone receptor (PR) signaling pathway - cell viability counter screen (AID 1346799); further: nearly all actives have a fitted effect of over 45% in size; further: potency means the concentration at half of the fitted maximal effect
Outline: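 PR-UAS-bla HEK293T cells, 3,000 per well in medium with 2% charcoal-stripped FBS, were preincubated 6 hr at 37C, then exposed to compounds for 16 hr; viability was read as CellTiter-Glo luminescence after 30 min at room temperature.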

[20] = target: Androgen receptor (Homo sapiens) (UniProt P10275); test: qHTS assay to identify small molecule agonists of the androgen receptor (AR) signaling pathway in the presence of an antagonist (AID 1259381); further: nearly all actives have a fitted effect of over 15% in size
Outline: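 Agonist-mode confirmation screen: human MDA-kb2 cells stably expressing luciferase under an MMTV promoter bearing AR and GR response elements, co-treated with 3.0uM nilutamide (final). Luminescence measured after 16hr compound incubation.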

Sequence of Estrogen receptor (Homo sapiens) (P03372 whole entry, looked up): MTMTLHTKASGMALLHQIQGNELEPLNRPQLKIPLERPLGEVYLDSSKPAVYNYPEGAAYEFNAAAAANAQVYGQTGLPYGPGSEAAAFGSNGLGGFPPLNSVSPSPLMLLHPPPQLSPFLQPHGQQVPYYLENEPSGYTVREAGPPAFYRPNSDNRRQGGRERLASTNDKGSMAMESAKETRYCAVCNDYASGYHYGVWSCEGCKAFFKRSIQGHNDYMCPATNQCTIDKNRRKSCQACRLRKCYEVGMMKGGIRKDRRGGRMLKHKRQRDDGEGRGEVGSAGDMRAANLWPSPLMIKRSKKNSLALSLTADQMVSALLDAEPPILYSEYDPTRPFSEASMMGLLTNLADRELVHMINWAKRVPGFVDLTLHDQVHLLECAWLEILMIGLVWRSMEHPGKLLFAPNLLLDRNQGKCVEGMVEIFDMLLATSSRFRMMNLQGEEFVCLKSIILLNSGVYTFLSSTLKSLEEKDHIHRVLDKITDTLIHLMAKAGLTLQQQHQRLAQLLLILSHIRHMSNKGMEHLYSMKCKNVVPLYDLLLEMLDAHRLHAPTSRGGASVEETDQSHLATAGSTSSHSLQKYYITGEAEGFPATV
Sequence of Thyrotropin receptor (Homo sapiens) (P16473 whole entry, looked up): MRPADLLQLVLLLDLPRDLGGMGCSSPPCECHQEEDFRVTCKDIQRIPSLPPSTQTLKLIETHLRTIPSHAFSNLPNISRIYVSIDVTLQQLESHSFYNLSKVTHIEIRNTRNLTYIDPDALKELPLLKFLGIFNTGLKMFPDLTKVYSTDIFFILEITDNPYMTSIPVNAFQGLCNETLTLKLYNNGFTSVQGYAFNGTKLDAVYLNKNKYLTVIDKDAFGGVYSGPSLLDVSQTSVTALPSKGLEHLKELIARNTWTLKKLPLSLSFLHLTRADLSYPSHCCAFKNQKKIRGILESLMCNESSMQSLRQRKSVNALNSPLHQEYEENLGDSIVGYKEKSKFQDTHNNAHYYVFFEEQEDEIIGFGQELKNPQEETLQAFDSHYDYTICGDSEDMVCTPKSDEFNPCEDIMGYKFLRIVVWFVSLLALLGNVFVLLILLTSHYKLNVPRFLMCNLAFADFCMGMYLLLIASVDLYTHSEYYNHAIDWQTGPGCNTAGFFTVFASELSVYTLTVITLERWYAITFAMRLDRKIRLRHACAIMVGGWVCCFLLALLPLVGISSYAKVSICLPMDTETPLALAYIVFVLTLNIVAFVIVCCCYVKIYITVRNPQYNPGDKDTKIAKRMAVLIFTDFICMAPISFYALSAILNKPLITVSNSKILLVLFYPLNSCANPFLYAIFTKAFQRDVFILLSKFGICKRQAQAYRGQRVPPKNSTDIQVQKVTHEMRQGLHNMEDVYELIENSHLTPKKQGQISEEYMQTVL
Sequence of Androgen receptor (Homo sapiens) (P10275 whole entry, looked up): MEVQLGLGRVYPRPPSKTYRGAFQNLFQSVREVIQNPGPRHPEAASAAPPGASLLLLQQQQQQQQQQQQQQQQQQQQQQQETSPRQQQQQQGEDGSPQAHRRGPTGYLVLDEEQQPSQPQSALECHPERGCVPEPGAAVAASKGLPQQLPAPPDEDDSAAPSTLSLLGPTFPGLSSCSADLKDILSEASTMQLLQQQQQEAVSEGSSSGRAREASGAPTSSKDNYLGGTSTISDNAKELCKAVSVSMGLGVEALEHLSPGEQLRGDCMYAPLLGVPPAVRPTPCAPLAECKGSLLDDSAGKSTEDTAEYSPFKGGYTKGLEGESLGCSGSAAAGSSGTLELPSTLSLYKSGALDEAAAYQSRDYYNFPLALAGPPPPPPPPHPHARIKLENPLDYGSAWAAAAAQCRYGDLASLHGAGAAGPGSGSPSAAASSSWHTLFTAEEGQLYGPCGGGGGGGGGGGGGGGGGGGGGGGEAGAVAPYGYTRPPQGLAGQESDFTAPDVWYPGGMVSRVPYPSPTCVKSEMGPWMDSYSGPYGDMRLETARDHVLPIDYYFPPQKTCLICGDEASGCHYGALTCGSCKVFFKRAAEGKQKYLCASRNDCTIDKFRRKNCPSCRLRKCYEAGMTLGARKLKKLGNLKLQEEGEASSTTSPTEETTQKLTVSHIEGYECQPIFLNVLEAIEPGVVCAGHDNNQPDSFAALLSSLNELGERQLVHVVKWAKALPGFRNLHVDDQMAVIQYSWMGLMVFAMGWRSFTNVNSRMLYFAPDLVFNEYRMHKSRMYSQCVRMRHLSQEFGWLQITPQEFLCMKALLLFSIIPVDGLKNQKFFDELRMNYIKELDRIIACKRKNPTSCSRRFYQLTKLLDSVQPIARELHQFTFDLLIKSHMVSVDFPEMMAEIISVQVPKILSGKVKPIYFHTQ
Sequence of Progesterone receptor (Homo sapiens) (P06401 whole entry, looked up): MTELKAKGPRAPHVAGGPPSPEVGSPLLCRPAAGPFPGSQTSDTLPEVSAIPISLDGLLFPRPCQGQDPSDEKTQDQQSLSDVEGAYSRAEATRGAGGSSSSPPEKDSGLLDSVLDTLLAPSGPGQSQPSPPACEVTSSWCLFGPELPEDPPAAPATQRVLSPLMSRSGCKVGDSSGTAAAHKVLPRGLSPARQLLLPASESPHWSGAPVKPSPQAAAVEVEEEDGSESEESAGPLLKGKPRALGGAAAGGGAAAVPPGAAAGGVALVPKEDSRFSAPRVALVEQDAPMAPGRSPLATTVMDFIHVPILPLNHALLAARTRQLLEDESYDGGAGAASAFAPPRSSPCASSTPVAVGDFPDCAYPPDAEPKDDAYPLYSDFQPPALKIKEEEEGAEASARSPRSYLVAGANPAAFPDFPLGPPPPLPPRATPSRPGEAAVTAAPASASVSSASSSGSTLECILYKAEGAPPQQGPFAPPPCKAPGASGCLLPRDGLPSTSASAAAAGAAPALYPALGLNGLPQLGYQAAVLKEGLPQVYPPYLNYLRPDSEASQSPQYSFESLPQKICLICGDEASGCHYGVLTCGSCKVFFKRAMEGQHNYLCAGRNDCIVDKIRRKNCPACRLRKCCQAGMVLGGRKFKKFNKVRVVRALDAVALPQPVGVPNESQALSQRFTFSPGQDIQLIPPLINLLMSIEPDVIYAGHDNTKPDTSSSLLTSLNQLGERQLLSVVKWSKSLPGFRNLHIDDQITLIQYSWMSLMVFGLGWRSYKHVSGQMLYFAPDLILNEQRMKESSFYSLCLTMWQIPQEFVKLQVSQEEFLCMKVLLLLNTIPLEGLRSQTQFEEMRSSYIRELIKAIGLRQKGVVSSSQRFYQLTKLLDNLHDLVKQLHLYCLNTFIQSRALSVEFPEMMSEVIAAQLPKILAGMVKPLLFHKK
Sequence of Thyrotropin-releasing hormone receptor (Homo sapiens) (P34981 whole entry, looked up): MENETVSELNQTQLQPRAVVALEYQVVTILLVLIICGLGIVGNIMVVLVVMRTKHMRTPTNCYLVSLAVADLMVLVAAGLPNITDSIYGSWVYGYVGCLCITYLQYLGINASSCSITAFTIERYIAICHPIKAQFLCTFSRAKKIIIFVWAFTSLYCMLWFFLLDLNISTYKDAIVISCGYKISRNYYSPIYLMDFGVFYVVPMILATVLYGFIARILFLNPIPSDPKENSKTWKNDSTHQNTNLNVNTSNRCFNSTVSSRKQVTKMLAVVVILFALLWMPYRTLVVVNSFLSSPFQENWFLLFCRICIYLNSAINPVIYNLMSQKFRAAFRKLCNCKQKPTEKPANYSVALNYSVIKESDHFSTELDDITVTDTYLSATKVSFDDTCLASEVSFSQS
Sequence of Estrogen receptor beta (Homo sapiens) (Q92731 whole entry, looked up): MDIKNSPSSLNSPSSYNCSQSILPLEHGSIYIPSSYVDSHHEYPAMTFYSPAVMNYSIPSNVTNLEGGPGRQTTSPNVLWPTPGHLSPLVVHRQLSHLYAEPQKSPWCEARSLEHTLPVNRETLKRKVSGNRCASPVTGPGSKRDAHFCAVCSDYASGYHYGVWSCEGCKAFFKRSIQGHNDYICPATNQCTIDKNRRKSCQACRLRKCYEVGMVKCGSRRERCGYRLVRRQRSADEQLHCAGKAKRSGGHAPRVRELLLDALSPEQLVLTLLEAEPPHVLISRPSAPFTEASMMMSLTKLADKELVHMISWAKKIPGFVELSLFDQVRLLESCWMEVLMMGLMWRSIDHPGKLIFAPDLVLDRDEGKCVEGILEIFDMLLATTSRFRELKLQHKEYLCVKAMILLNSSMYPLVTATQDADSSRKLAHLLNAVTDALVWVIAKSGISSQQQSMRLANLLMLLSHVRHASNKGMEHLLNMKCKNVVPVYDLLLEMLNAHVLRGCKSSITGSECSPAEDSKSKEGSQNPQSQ

| SMILES | Potency [1] | Potency [2] | Potency [3] | Potency [4] | Potency [5] | Potency [6] | Potency [7] | Potency [8] | Potency [9] | Potency [10] | Potency [11] | outcome [12] | Potency [13] | Potency [14] | Potency [15] | Potency [16] | Potency [17] | Potency [18] | Potency [19] | Potency [20] |
| --- | --- | --- | --- | --- | --- | --- | --- | --- | --- | --- | --- | --- | --- | --- | --- | --- | --- | --- | --- | --- |
| CNC(=O)Oc1cc(C)cc(C(C)C)c1 | inactive | inactive | inactive | inactive | inactive | inactive | inactive | inactive | inactive | inactive | inactive | inactive | inactive | inactive |  |  |  |  |  |  |
| C#CC1(O)CCCCC1 | inactive | inactive | inactive | inactive | inactive |  |  | inactive | inactive | inactive |  | inactive |  | inactive | inactive | inactive | inactive | inactive | inactive |  |
| CCCCCCCCCCCCCCn1cc[n+](C)c1 | 122 nM (active) and 42.8 nM (active) | inactive | inactive | 7.71 µM (active) and 1.7 µM (active) | 34.4 µM (active) and 34 µM (active) and inactive | inactive | 15.4 µM (active) and 24.1 µM (active) | inactive | inactive |  | 49.1 µM (active) and 38.5 µM (active) and inactive | inactive |  |  | 30.7 µM (active) and 60.4 µM (active) | inactive |  |  | 30.7 µM (active) and 42.8 µM (active) and inactive |  |
| CSC1=N[C@@](C)(c2ccccc2)C(=O)N1Nc1ccccc1 | 2.43 µM (active) | inactive | 27.3 µM (active) | 30.6 µM (active) | inactive |  | 54.5 µM (active) | inactive | 43.3 µM (active) |  | inactive | inactive | inactive | inactive |  |  |  |  |  |  |
| Oc1cc(Cl)c(Cl)c(Cl)c1Cl | 26.7 µM (active) | inactive | 13.4 µM (active) | 59.7 µM (active) | inactive | inactive |  | inactive | 21.2 µM (active) |  | inactive |  |  | inactive |  | inactive | inactive |  |  | inactive |
| CCC(C)Br (configuration not stated) | inactive | inactive | inactive | inactive | inactive |  | inactive | inactive | inactive | inactive | inactive | inactive | inactive | inactive | inactive | inactive | inactive | inactive | inactive |  |
| CC(C)C(Br)C(=O)NC(N)=O (configuration not stated) | inactive | inactive | inactive | inactive | inactive | inactive | inactive | inactive | inactive | inactive | inactive | inactive |  | inactive | inactive | inactive | inactive | inactive | inactive |  |
| CNC(=O)CSP(=O)(OC)OC | inactive | inactive | inactive | inactive | inactive | inactive | inactive | inactive | inactive | inactive | inactive | inactive |  |  | inactive | inactive | inactive | inactive |  |  |
| [O-][Cl+3]([O-])([O-])O | inactive | inactive | inactive | inactive | inactive |  | inactive | inactive | inactive | inactive |  | inactive |  | inactive | inactive |  |  | inactive | inactive |  |
| O=S(=O)(O)F | inactive | inactive | inactive |  | inactive | inactive | inactive | inactive | inactive | inactive | inactive | inactive | inactive | inactive | inactive | inactive | inactive | inactive | inactive |  |
| CC(C)N(C(=O)CCl)c1ccccc1 | 12.2 µM (active) and 9.69 µM (active) | inactive | 9.69 µM (active) | 54.5 µM (active) |  | inactive |  | inactive |  |  |  | inactive | inactive | inactive | 54.5 µM (active) and 27.3 µM (active) | inactive | inactive |  |  | inactive |
| ClC(Cl)C(Cl)(Cl)Cl | inactive | inactive | inactive | inactive | inactive | inactive | inactive | inactive | inactive | inactive | inactive | inactive | inactive | inactive | inactive | inactive | inactive | inactive |  |  |
| CC1(C)C(C=C(Cl)Cl)C1C(=O)OC(C#N)c1ccc(F)c(Oc2ccccc2)c1 (configuration not stated) | inactive | inactive | inactive | inactive | inactive | inactive | inactive | inactive | 13.7 µM (active) | inactive |  | inactive | inactive | inactive | inactive | inactive | inactive | inactive | inactive |  |
| Cc1ccn2nc(S(=O)(=O)Nc3c(F)cccc3F)nc2n1 | inactive | inactive | inactive | inactive | inactive |  |  |  |  | inactive |  | inactive | inactive | inactive | inactive | inactive | inactive | inactive |  |  |
| CCC(C)Nc1c([N+](=O)[O-])cc(C(C)(C)C)cc1[N+](=O)[O-] (configuration not stated) | inactive | inactive | inactive | inactive | inactive | inactive | inactive | inactive |  | inactive |  | inactive |  | inactive | inactive |  |  | inactive | inactive |  |
| CN/C(=N\[N+](=O)[O-])NCc1cnc(Cl)s1 | inactive | inactive | inactive | inactive | inactive | inactive | inactive | inactive | inactive | inactive | inactive | inactive |  |  | inactive |  |  | inactive | inactive |  |
| CCOC(=O)Cc1ccccc1 | inactive | inactive | inactive | inactive | inactive | inactive | inactive | inactive | inactive | inactive |  | inactive | inactive | inactive | inactive | inactive | inactive | inactive | inactive | inactive |
